STK33 kin inh: STK33 kinase inhibitors, primary screen, biochemical, luminescence, ADP-Glo, MBP substrate; AID 2322, 2010; inhibition, % at 12.5 µM; Serine/threonine-protein kinase 33 (Homo sapiens), Q9BYT3; hit rate 0.44% among 27,000; in the data active = inhibition above about 20%; inconclusive = no clear call, values can overlap the other calls
Target sequence (Q9BYT3 whole entry, looked up): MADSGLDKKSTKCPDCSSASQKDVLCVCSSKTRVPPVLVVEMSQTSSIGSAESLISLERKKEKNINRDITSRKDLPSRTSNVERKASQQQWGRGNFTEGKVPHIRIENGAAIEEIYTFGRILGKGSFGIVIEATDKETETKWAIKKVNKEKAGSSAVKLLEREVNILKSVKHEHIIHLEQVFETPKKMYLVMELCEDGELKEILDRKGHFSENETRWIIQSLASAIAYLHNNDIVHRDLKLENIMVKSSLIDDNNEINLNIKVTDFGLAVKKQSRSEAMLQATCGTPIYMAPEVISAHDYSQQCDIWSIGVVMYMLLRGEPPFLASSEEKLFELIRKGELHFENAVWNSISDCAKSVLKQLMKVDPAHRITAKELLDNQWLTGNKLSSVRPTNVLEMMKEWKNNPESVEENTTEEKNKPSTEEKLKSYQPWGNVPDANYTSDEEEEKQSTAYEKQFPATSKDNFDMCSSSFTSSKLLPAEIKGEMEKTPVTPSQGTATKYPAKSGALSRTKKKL
p53 PUMA act: mutant p53 pathway re-activators, primary screen, cell-based, SW480, luciferase, single point, HTS | SW480 PUMA-promoter luciferase, p53 mutant reactivation | activation, % at 9.98 µM | hit rate 1.5% among 28,000 | AID 624151, 2012; in the data active = activation above about 52%; inconclusive = no clear call, values can overlap the other calls
ID4 SMM: binders of human ID4 protein, primary screen, biochemical, small molecule microarray, single point | hit rate 1.2% among 31,000 | calls only | AID 624137, 2012 | DNA-binding protein inhibitor ID-4 (Homo sapiens), P47928 | Flag-ID4 binding, fluorescence F/B; call rule not given here;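 also: a binder raises fluorescence above local background on the spot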
Active calls of the source: *; i = inactive; ? = inconclusive; . = not tested or not shown; + = active, no number. This is a sample that favours compounds with a hit; in the whole collection about 2% have one here.

SMILES | STK33 kin inh | p53 PUMA act | ID4 SMM
CCc1cc2c(SCC(N)=O)ncnc2s1 | 0 | -15 | i
CS(=O)(=O)N(CC(=O)Nc1ccc(Br)cc1)c1cc(Cl)cc(Cl)c1 | -1 | 7 | i
C[C@H](CO)N1C[C@H](C)[C@H](CN(C)C(=O)NC2CCCCC2)Oc2ncc(-c3ccc(F)cc3)cc2C1=O | -7 | . | .
O=C(NCc1ccccn1)C(=O)Nc1ccccc1F | -1 | 61* | i
COC(=O)c1ccccc1NC(=O)C1=C(C)NC(=S)NC1c1cc(Cl)cc(OC)c1OC(C)C (stereo unspecified) | 3 | -5 | i
CCn1c(SCC(=O)Nc2ccc(Cl)cc2)nnc1-c1ccco1 | -2 | 20 | i
COc1ccc(CNc2nc3ccccc3n2C)c(O)c1 | -1 | 142* | i
N#C/C(=C(\O)COc1ccccc1)c1nc2ccccc2[nH]1 | . | 10 | i
CCCCC(CC)C(=O)Nc1cc(OC)ccc1OC (stereo unspecified) | . | -18 | i
Cc1cccc(Cn2nc(C(C)(C)C)cc2C(=O)Nc2cccnc2)c1 | 0 | . | .
COc1ccc(NC(=O)c2ccc(OC(=O)CCN3C(=O)c4ccccc4C3=O)cc2)cc1 | -4 | 44 | i
O=C(CSc1ccc(Cl)cc1)Nc1cccc(-c2nnc(-c3ccco3)o2)c1 | 4 | 122* | i
Cc1ccc2nc(-c3ccccn3)cc(C(=O)Nc3ccc(S(=O)(=O)N4CCOCC4)cc3)c2c1 | 8 | 5 | +
CC(=O)O[C@@H]1C[C@@H](C)[C@](O)(CCc2ccoc2)[C@]23CCC[C@](C)(C(=O)OC2)C13 (stereo partly specified) | -4 | -10 | .
COc1ccc(-c2cn(CCNC(=O)[C@H](Cc3ccccc3)NS(=O)(=O)c3ccc(C)cc3)nn2)cc1OC | . | . | +
CC1(C)[C@@H]2CC=C(CO[C@@H]3O[C@H](CO[C@@H]4O[C@@H](CO)[C@H](O)[C@H]4O)[C@@H](O)[C@H](O)[C@H]3O)[C@H]1C2 | 0 | . | .
C[C@@H]1CN([C@@H](C)CO)C(=O)c2cc(-c3cccnc3)cnc2O[C@H]1CN(C)C | . | . | +
COc1ccc(-c2coc3cc(OC(C)=O)cc(OC(C)=O)c3c2=O)cc1 | . | 130* | .
Cc1ccc(-c2cc(C(F)F)n3ncc(C(=O)NCCCN4CCOCC4)c3n2)cc1 | 0 | 8 | i
Cc1ccc(NC(=O)CSc2ncccn2)cc1C | 1 | 2 | i
O=C(O)C1C2C=CC(C2)C1C(=O)Nc1cccc([N+](=O)[O-])c1 (stereo unspecified) | -2 | 8 | i
CCCCc1c(-c2ccc(O)cc2)[nH]c2nccnc12 | 57* | . | i
CC(=O)Nc1ccc(S(=O)(=O)N2CCCCC2C)cc1 (stereo unspecified) | 0 | . | .
O=C(COc1ccc(Cl)cc1)Nc1ccc2oc(-c3cccc(F)c3)nc2c1 | 1 | 29 | i
CCOC(=O)c1ccc(COc2ccc(-c3cnc4ccccc4n3)cc2)o1 | 3 | 130* | i
SMILES | STK33 kin inh | p53 PUMA act | ID4 SMM
Cc1cc(OCC(=O)Nc2ncn[nH]2)c(C)cc1Br | -1 | 57* | i
Cc1ccc(NC(=O)C(C)NS(=O)(=O)c2ccc(F)cc2)c(C)c1 (stereo unspecified) | ? | -3 | i
CC(C)c1ccc(NC(=O)CSc2n[nH]c(-c3ccc(Cl)cc3)n2)cc1 | 2 | 11 | i
O=C1c2ccccc2C2=Nc3ccccc3SC(c3ccsc3)C12 (stereo unspecified) | . | -26 | i
O=C(COc1ccc(Cl)cc1Cl)Nc1ncccn1 | -4 | 48 | i
Cc1cc(OCC(=O)NCc2ccccn2)c(C)cc1Br | -1 | 119* | i
O=c1n(-c2ccc(F)cc2)nc2n1CCCN2 | . | 67* | i
C/C=C(\C)C(=O)OC1C(OC(=O)/C=C(/C)CC(=O)O)C2(CO)C(O)CC3(C)C(=CCC4C5(C)CCC(OC6OC(C(=O)O)C(O)C(OC7OC(C)C(O)C(OC8OC(CO)C(O)C(O)C8O)C7O)C6O)C(C)(C)C5CCC43C)C2CC1(C)C (stereo unspecified) | -4 | . | .
Cc1cc(C)c2oc(-c3ccc(NC(=O)COc4ccc(Br)cc4)cc3O)nc2c1 | 0 | . | .
COc1cc(NC(=O)C(C)Oc2ccc(Cl)cc2Cl)ccc1NC(=O)c1ccco1 (stereo unspecified) | 9 | 67* | i
NC(=O)C1CCCN(/[N+]([O-])=N/OCCBr)C1 (stereo unspecified) | . | . | +
COc1ccc(-c2coc3c(OC)c(OC)cc(OC)c3c2=O)cc1 | 0 | . | i
NCCNc1ccc([N+](=O)[O-])c(NCCO)c1 | -3 | -19 | +
O=C1O[C@@H](c2ccccc2)[C@@H](c2ccccc2)N2[C@@H](c3ccc(OCCO)cc3)[C@]3(C(=O)Nc4ccc(C#CC5=CCCCC5)cc43)[C@@H](C(=O)N3CCN(c4ncccn4)CC3)[C@H]12 | 8 | . | i
Cc1ccc(NS(=O)(=O)c2cccc(C(=O)Nc3ccccc3C(=O)O)c2)cc1 | -2 | 3 | +
Cc1ccc2oc(-c3cccc(NC(=O)COc4ccc5ccccc5c4)c3)nc2c1 | ? | 82* | i
O=C(COc1ccc(Br)cc1)Nc1cccc(-c2nc3cc(Cl)ccc3o2)c1 | 1 | 47 | i
c1ccc(CC(Cc2nc3ccccc3[nH]2)c2nc3ccccc3[nH]2)cc1 (stereo unspecified) | -1 | 2 | i
CSc1cccc(NC(=O)CSc2nnc(-c3ccc(Br)cc3)o2)c1 | 0 | 48 | i
C[C@H](CO)N1C[C@H](C)[C@H](CN(C)S(=O)(=O)c2cn(C)cn2)Oc2ccc(NC(=O)CCCN(C)C)cc2C1=O | -1 | . | .
C[C@@H]1CN([C@@H](C)CO)C(=O)c2cc(NC(=O)CCCN(C)C)ccc2O[C@@H](C)CCCCO[C@@H]1CN(C)S(=O)(=O)c1cn(C)cn1 | . | 3 | +
Cc1ccc2nc(-c3ccc(NC(=O)COc4ccc([N+](=O)[O-])cc4)cc3)sc2c1 | 6 | 70* | i
O=C(COc1ccc(CO)cc1Cl)Nc1ccc(F)cc1 | 0 | -24 | i
CC(C)Cc1c(O)nc(SCC(=O)NC(C)(C)C)[nH]c1=O | 0 | . | .
O=C1O[C@H](c2ccccc2)[C@H](c2ccccc2)N2[C@H]1[C@@H](C(=O)N1CCCCCCC1)[C@]1(C(=O)Nc3ccc(C#CC4=CCCCC4)cc31)[C@H]2c1ccc(OCCO)cc1 | 22* | . | .
Cc1cc(C#N)c2c(C)ccc(C(C)C)cc1-2 | . | -8 | i
Cc1c(Br)c([N+](=O)[O-])nn1CC(=O)Nc1cccc(C(F)(F)F)c1 | -1 | -10 | i

Source: PubChem BioAssay
